The source of these data is the supplement of paper PMC10338343.

Assay [1] concerns MILI (PIWIL2) piRISC loaded with L1MC piRNA (26 nt). Briefly: pre-steady-state target cleavage rate (min^-1); guide: L1MC piRNA 5'p-UAACUAAAUACUAUGCAAGCUGUAGG; higher = faster piRNA-guided slicing of the target. In short, it runs like this:
(§1)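 Active affinity-purified piRISC (1 nM) loaded with one synthetic guide was mixed with a transcribed, DNA-blocked target RNA library (0.1 nM), with or without 500 nM GTSF1 partner protein, in HEPES–potassium acetate buffer at 33 °C for 0–8 or 0–960 min. Uncleaved targets were sequenced, normalised to depth and to weakly complementary targets, and pooled across three trials, with k3 capped at 0.0001 min^-1. The pre-steady-state cleavage rate was determined with a burst-and-steady-state fit.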

Assay [2] relates to EfPiwi piRISC loaded with L1MC piRNA (26 nt). Briefly: pre-steady-state target cleavage rate (min^-1); auxiliary factor: 500 nM Ephydatia muelleri Gtsf1; guide: L1MC piRNA 5'p-UAACUAAAUACUAUGCAAGCUGUAGG; MIWI and MILI are mouse PIWI proteins and EfPiwi is from a freshwater sponge; tags in brackets are library labels; higher = faster piRNA-guided slicing of the target. Summed up:
as §1

[3] abbreviates: auxiliary factor: 500 nM mouse GTSF1.
Setting [4] is: auxiliary factor: none (no GTSF1).

± gives the standard deviation.

Take UCCUGGAUCACCUUGCAUAGUAAUUAGUUA: the “pre-steady-state target cleavage rate” value was found to be 0.198 ± 0.03 in assay [1] (setting [3]), 0.00446 ± 0.0029 in assay [1] (setting [4]) and 0.123 ± 0.049 in assay [2].
Consider UCCUGGAAAAGCUUGCAUAGUAUUUAGUUA, for which the “pre-steady-state target cleavage rate” value in assay [1] (setting [3]) was determined as 0.249 ± 0.019; in assay [1] (setting [4]), 0.00809 ± 0.0029; in assay [2], 0.0119 ± 0.0039.
In the same order, the values of UCCUGGAUGAGCUUAGCAUAGUAUUUAGUUA are 0.217 ± 0.016, 0.0041 ± 0.0027 and 0.0344 ± 0.0086.
As for UCCUGGUUCAGGUUGCAUAGUAUUUAGUUA, the “pre-steady-state target cleavage rate” value in assay [1] (setting [3]) came out at 0.21 ± 0.023; in assay [1] (setting [4]), 0.0182 ± 0.005; in assay [2], 0.0166 ± 0.0047.
On to UCCUGGAUCAGCUUGCAUAGUAUUUAGUUUA, for which the “pre-steady-state target cleavage rate” value in assay [1] (setting [3]) is 0.358 ± 0.025; in assay [1] (setting [4]), 0.00718 ± 0.0026; in assay [2], 0.0394 ± 0.011.
In the same order, the values of UCCUGGUACAGCCUUGCAUAGUAUUUAGUUA are 0.198 ± 0.02, 0.0147 ± 0.0051 and 0.0209 ± 0.0073.
Take UCCUGGAUCUGCUUGCAUAGUAAUUAGUUA: the “pre-steady-state target cleavage rate” value in assay [1] (setting [3]) came out at 0.2 ± 0.017; in assay [1] (setting [4]), 0.00416 ± 0.0027; in assay [2], 0.0152 ± 0.005.
Turning to UCCUGGAUCAGGUUGCAUAGUAUUAAGUUA, the “pre-steady-state target cleavage rate” value was 0.144 ± 0.017 in assay [1] (setting [3]), 0.00601 ± 0.0021 in assay [1] (setting [4]) and 0.00407 ± 0.0025 in assay [2].
As for UCCUGGUUCAGCUUGCAUAGUAUAUAGUUA, the results for the “pre-steady-state target cleavage rate” value in assay [1] (setting [3]), in assay [1] (setting [4]) and in assay [2] were 0.198 ± 0.034, 0.0112 ± 0.0032 and 0.00607 ± 0.0027, respectively.
Turning to UCCUGGAUCAGCUUGCAUAGUAUGUUAGUUA, the “pre-steady-state target cleavage rate” value in assay [1] (setting [3]) was determined as 0.199 ± 0.017; in assay [1] (setting [4]) it was 0.00633 ± 0.0025; in assay [2], 0.031 ± 0.0087.
Turning to UCCUGGUACAGCUUGUCAUAGUAUUUAGUUA, the entries for the “pre-steady-state target cleavage rate” value in assay [1] (setting [3]), in assay [1] (setting [4]) and in assay [2] were 0.19 ± 0.018, 0.0068 ± 0.003 and 0.00651 ± 0.0024, respectively.
In the same order, the values of UCCUGCUACAGCUUGUAUAGUAUUUAGUUA are 0.255 ± 0.015, 0.00693 ± 0.0021 and 0.029 ± 0.0067.
As for UCCUGGAUGAGCUCUGCAUAGUAUUUAGUUA, the entries for the “pre-steady-state target cleavage rate” value in assay [1] (setting [3]), in assay [1] (setting [4]) and in assay [2] were 0.171 ± 0.01, 0.0111 ± 0.0033 and 0.00721 ± 0.0028, respectively.
In the same order, the values of UCCUCCUACACCUUGCAUAGUAUUUAGUUA are 0.237 ± 0.025, 0.0085 ± 0.0022 and 0.0762 ± 0.025.
Turning to UCCUCCUACAGCUUGCAUAGUAUUUGAGUUA, the entries for the “pre-steady-state target cleavage rate” value in assay [1] (setting [3]), in assay [1] (setting [4]) and in assay [2] were 0.199 ± 0.028, 0.00484 ± 0.0026 and 0.00541 ± 0.0025, respectively.
Take UCCUGGAUGUGCUUGCAUAGUAUCUAGUUA: the entries for the “pre-steady-state target cleavage rate” value in assay [1] (setting [3]), in assay [1] (setting [4]) and in assay [2] were 0.135 ± 0.031, 0.00366 ± 0.0031 and 0.00344 ± 0.0024, respectively.
Turning to “UCCUGGAUGUCGUUGCAUAGUAUUUAGUUA [g2:g18:cont:t1A]”, the figures for the “pre-steady-state target cleavage rate” value in assay [1] (setting [3]), in assay [1] (setting [4]) and in assay [2] were 0.164 ± 0.013, 0.0106 ± 0.0029 and 0.00621 ± 0.0026, respectively.
Take UCCUGCUUCAGCUUGCAUAGUAUUUACUUA: the “pre-steady-state target cleavage rate” value in assay [1] (setting [3]) was found to be 0.116 ± 0.021; in assay [1] (setting [4]), 0.00294 ± 0.0023; in assay [2] it was 0.00411 ± 0.0037.
For the sequence UCCUGCUACAGCAUUGCAUAGUAUUUAGUUA, the “pre-steady-state target cleavage rate” value in assay [1] (setting [3]) stood at 0.286 ± 0.02; in assay [1] (setting [4]) it was 0.0108 ± 0.0036; in assay [2], 0.00946 ± 0.0029.
As to UCCUGGUACAGCUUGCAUAGUAUCUAGUUA, the “pre-steady-state target cleavage rate” value in assay [1] (setting [3]) came to 0.156 ± 0.029; in assay [1] (setting [4]), 0.00431 ± 0.0025; in assay [2], 0.004 ± 0.0021.
UCCUGGAUGAGCUUGCCUAGUAUUUAGUUA: the figures for the “pre-steady-state target cleavage rate” value in assay [1] (setting [3]), in assay [1] (setting [4]) and in assay [2] were 0.194 ± 0.014, 0.00475 ± 0.0027 and 0.00623 ± 0.0037, respectively.
In the same order, the values of UCCUGGUUCAGCUUGCAUAGUAUUAAGUUA are 0.186 ± 0.029, 0.00855 ± 0.0027 and 0.00579 ± 0.0021.
Turning to UCCUCCGUACAGCUUGCAUAGUAUUUAGUUA, the “pre-steady-state target cleavage rate” value in assay [1] (setting [3]) is 0.272 ± 0.014; in assay [1] (setting [4]), 0.0094 ± 0.0023; in assay [2] it was 0.0578 ± 0.018.
UCCUGGAUCAGCUUGCAUAGUAUUUUGUUA: the entries for the “pre-steady-state target cleavage rate” value in assay [1] (setting [3]), in assay [1] (setting [4]) and in assay [2] were 0.144 ± 0.019, 0.00819 ± 0.0028 and 0.0125 ± 0.0042, respectively.
For UCCUCCUACAGCAUGCAUAGUAUUUAGUUA, the “pre-steady-state target cleavage rate” value in assay [1] (setting [3]) came out at 0.316 ± 0.021; in assay [1] (setting [4]), 0.0117 ± 0.0029; in assay [2], 0.0743 ± 0.019.
Take UCCUGGAUGAGCUUGCAUAGUAUUUUGUUA: the “pre-steady-state target cleavage rate” value in assay [1] (setting [3]) was 0.204 ± 0.04; in assay [1] (setting [4]) it was 0.00454 ± 0.0024; in assay [2], 0.00491 ± 0.0017.
As for UCCUGGAUGAGCUUGCAUAGUAUAUAGUUA, the “pre-steady-state target cleavage rate” value in assay [1] (setting [3]) came to 0.24 ± 0.031; in assay [1] (setting [4]), 0.00759 ± 0.0023; in assay [2], 0.00625 ± 0.0026.
As for UCCUGGAUGAGCUUUCAUAGUAUUUAGUUA, the “pre-steady-state target cleavage rate” value in assay [1] (setting [3]) stood at 0.15 ± 0.018; in assay [1] (setting [4]), 0.00493 ± 0.0026; in assay [2], 0.00433 ± 0.0018.
On to UCCUGGAUGAGGCUUGCAUAGUAUUUAGUUA, for which the “pre-steady-state target cleavage rate” value in assay [1] (setting [3]) amounted to 0.186 ± 0.018; in assay [1] (setting [4]), 0.0125 ± 0.0036; in assay [2], 0.0185 ± 0.0065.
Consider UCCUGGAUGAGCAUGCAAAGUAUUUAGUUA, for which the “pre-steady-state target cleavage rate” value in assay [1] (setting [3]) was found to be 0.056 ± 0.011; in assay [1] (setting [4]) it was 0.00571 ± 0.002; in assay [2], 0.00414 ± 0.0036.
As to UCCUGGUAGAGCUUGCAUAGUAUAUAGUUA, the “pre-steady-state target cleavage rate” value in assay [1] (setting [3]) was 0.207 ± 0.027; in assay [1] (setting [4]) it was 0.00638 ± 0.0021; in assay [2] it was 0.0131 ± 0.0051.
Regarding UCCUGGAACAGCUUGCAAAGUAAUUAGUUA, the “pre-steady-state target cleavage rate” value came out at 0.131 ± 0.018 in assay [1] (setting [3]), 0.00424 ± 0.0022 in assay [1] (setting [4]) and 0.00403 ± 0.002 in assay [2].
On to UCCUGGAACACCUUGCUUAGUAUUUAGUUA, for which the “pre-steady-state target cleavage rate” value was 0.155 ± 0.028 in assay [1] (setting [3]), 0.00581 ± 0.0019 in assay [1] (setting [4]) and 0.0036 ± 0.0033 in assay [2].
As to UCCUGGAACAGCCUGCAUAGUAUUUAGUUA, the “pre-steady-state target cleavage rate” value came out at 0.247 ± 0.012 in assay [1] (setting [3]), 0.00896 ± 0.0029 in assay [1] (setting [4]) and 0.0144 ± 0.0045 in assay [2].
Regarding UCCUGGUACAGCUUGCAUAGUACUUAGUUA, the “pre-steady-state target cleavage rate” value in assay [1] (setting [3]) was determined as 0.187 ± 0.029; in assay [1] (setting [4]), 0.00401 ± 0.0032; in assay [2], 0.00275 ± 0.0022.
